# PDI turbidity = PDI (human) enzyme inhibition; 350,000 compounds, 0.052% hits; PDI insulin aggregation turbidity, A650, 90 min; AID 588391; inhibition, % at 10 µM;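 active means mean inhibition across replicates of 30% or more, whatever share of single replicates reach that level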
# Target sequence (P07237 whole entry, looked up): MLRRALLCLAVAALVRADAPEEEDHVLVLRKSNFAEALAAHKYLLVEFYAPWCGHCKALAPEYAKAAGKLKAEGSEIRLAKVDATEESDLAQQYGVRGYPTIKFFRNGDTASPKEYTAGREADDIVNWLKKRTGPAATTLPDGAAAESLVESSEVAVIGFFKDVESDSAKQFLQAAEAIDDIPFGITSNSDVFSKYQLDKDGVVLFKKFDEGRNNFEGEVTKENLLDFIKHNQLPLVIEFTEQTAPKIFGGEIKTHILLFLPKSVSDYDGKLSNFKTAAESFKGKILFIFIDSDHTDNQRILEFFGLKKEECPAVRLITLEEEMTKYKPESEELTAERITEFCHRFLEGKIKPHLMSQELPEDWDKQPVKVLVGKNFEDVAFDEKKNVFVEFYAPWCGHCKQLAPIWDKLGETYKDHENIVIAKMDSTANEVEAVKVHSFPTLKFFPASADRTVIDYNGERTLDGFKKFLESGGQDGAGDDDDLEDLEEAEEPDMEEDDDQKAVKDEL
# ARNT TACC3 PPI = disrupts binding between human ARNT and TACC3; Q9Y6A5; AlphaScreen His-ARNT PAS-B/GST-TACC3 binding, luminescence; TACC3 fragment carries E629A point mutation; inhibition, % at 9.99 µM; 390,000 compounds, 0.66% hits; AID 623870;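 active means mean inhibition of replicates at least 50% and at least half of replicates each reaching 50%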;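 further: 0% = complete ARNT plus TACC3 wells and 100% = ARNT alone without TACC3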
# NRP1-CendR mod = NRP-1/CendR interaction modulation; inhibition, % at 25 µM; O14786; 360,000 compounds, 0.85% hits; AID 602438; FAM-RPARPAR peptide binding to NRP-1, fluorescence polarization;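 active means inhibition or corrected inhibition above about 18%, plus a signal ratio from 0.5 to 1.5, limit read from the data, passing the limit was not always enough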
# PglD inh = blocks C. jejuni PglD acetyltransferase activity | purified PglD enzyme, DTNB colorimetric CoA detection | AID 602405 | 360,000 compounds, 0.098% hits | inhibition, % at 12.5 µM; in the data active means inhibition above about 16%, passing the limit was not always enough
# ALR H2O2 inh = human ALR oxidase inhibition via reduced H2O2; purified ALR, DTT oxidation, H2O2 HRP-luminol luminescence; 290,000 compounds, 3.8% hits; AID 485317; inhibition, % (concentration not given with the values);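 active means mean replicate inhibition above about 79%, with every replicate also reaching it, limit read from the data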
# ERp5 inh = inhibitors of human ERp5; inhibition, % at 9.99 µM; Q15084; 350,000 compounds, 0.05% hits; ERp5 insulin aggregation, absorbance 650 nm, 90 min; AID 651711;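 active means mean replicate inhibition above about 25%, with every replicate also reaching it, limit read from the data, passing the limit was not always enough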
# The depositor's hits bear a star; nt = no result shown. Shown is part of a subset that was picked to be rich in hits.
SMILES,PDI turbidity,ARNT TACC3 PPI,NRP1-CendR mod,PglD inh,ALR H2O2 inh,ERp5 inh
COCC(=O)Nc1ccc2c(c1)C(=O)N(C)[C@H]1CC[C@@H](CC(=O)NCCc3ccccc3)O[C@@H]1CO2,nt,10,nt,2,nt,-1
CN(C)c1ccc(NC(N)=S)cc1,3,9,-1,nt,99*,-1
C[C@H](CO)N1C[C@H](C)[C@@H](CN(C)C(=O)Nc2ccc(C(F)(F)F)cc2)Oc2ccc(NC(=O)Cc3cn(C)c4ccccc34)cc2CC1=O,nt,-12,nt,1,nt,-10
O=C(c1ccccn1)N1C[C@H]2[C@@H](c3ccccc31)[C@@H](CO)N2C(=O)CC1CC1,nt,45*,nt,-3,nt,-5
COc1ccc(N2CCN(C(=O)c3ccc(CS(=O)c4cccc(C)c4)o3)CC2)cc1 (stereo unspecified),3,4,0,11,99*,-2
O=C(/C=C\Nc1ccc2c(c1)OCO2)c1cccs1,2,14,-34,-3,96*,3
Cc1ccn(CCC(=O)N2CCc3ccccc32)n1,9,-1,20*,0,-7,0
C[C@@H]1CN([C@@H](C)CO)C(=O)c2cc(NC(=O)CCCN(C)C)ccc2O[C@@H]1CN(C)Cc1ccc2c(c1)OCO2,nt,nt,nt,nt,nt,14
C=CCn1cccc(C(=O)Nc2ccc(N(C)C)cc2)c1=O,-14,10,1,-1,99*,2
COc1ccccc1N1CCN(CC(=O)Nc2sccc2C#N)CC1,-3,-1,-16,nt,nt,0
COc1ccc2c3c(n(C)c2c1)[C@H](CO)N(C(=O)NC(C)C)CC31CCN(CC2CCCC2)CC1,nt,nt,nt,nt,nt,-11
Cc1noc(C)c1NC(=O)Nc1cccc2c1O[C@@H](CN(C)S(=O)(=O)c1ccc(F)cc1)[C@@H](C)CN([C@H](C)CO)C2=O,nt,3,nt,-2,nt,11
CC(=O)Nc1ccc(NC(=O)C(C)OC(=O)CCCN=C2NS(=O)(=O)c3ccccc32)cc1 (stereo unspecified),-2,-1,-7,-2,-8,-4
CN1C(=O)c2cc(NC(=O)c3cnccn3)ccc2OC[C@@H]2O[C@H](CC(=O)N[C@H]3CCN(Cc4ccccc4)C3)CC[C@@H]21,nt,-2,nt,3,nt,-3
Cc1cccc(NC(=O)CSc2cccc3cccnc23)c1,14,57*,-8,0,-11,6
COC(=O)[C@H]1[C@H]2C[C@@H]3c4[nH]c5cc(OC)ccc5c4CCN3C[C@H]2C[C@@H](OC(=O)c2cc(OC)c(OC)c(OC)c2)[C@@H]1OC,0,8,-54,-3,-19,-1
CCC(=O)N1CC(=O)N2[C@@H](CO)[C@@H](c3ccc(C#CCc4ccccc4)cc3)[C@@H]2C1,nt,nt,nt,nt,nt,6
CCc1nc(Sc2nnnn2-c2ccccc2)c2c3c(sc2n1)CCCC3,11,-5,-2,nt,10,-1
O=C(NCc1ccccc1)c1ccccc1C(=O)c1ncc[nH]1,0,-3,27*,nt,-1,1
O=C(NN=Cc1ccc(O)cc1)C(=O)NN=Cc1ccc(O)cc1,18,-10,3,1,nt,-5
C[C@@H]1CN([C@@H](C)CO)C(=O)c2cc(N(C)C)ccc2O[C@@H](C)CCCCO[C@H]1CN(C)C(=O)C1CCCCC1,nt,13,nt,-1,nt,1
O=C(Nc1ccc2c(c1)[C@H]1C[C@H](CC(=O)N3CCOCC3)O[C@H](CO)[C@H]1O2)NC1CCCC1,nt,-3,nt,0,nt,-3
CCC(=O)N(C)C[C@@H]1Oc2cc(-c3cccc(OC)c3)ccc2S(=O)(=O)N([C@H](C)CO)C[C@H]1C,nt,-10,nt,-4,nt,-2
COc1ccc(/C=C/C(=O)OCC(=O)Nc2ccc3c(c2)OCO3)cc1,-6,-5,21*,0,0,3
O=C(CCN1CCCCC1)NCC[C@H]1CC[C@@H](NC(=O)C2CC2)[C@H](CO)O1,nt,-4,nt,5,nt,-5
SMILES,PDI turbidity,ARNT TACC3 PPI,NRP1-CendR mod,PglD inh,ALR H2O2 inh,ERp5 inh
CCOC(=O)C(C)/C(C)=N/NC(N)=S (stereo unspecified),6,18,5,-2,96*,nt
COc1cccc(N2CC(C(=O)Nc3nnc(SCc4cccnc4)s3)CC2=O)c1 (stereo unspecified),-4,-10,-16,nt,-44,2
CC(C)NC(=O)Nc1ccc2c(c1)CC(=O)N([C@@H](C)CO)C[C@@H](C)[C@@H](CN(C)S(=O)(=O)c1cn(C)cn1)O2,nt,-8,nt,3,nt,4
COc1ccc(C[C@H]2CCc3cnnn3COC[C@@H](C(C)C)NC2=O)cc1,nt,nt,nt,nt,nt,-4
Cc1cc(C)c2c(=O)[nH]c(SCC(=O)Nc3ccc(N(C)C)cc3)nc2n1,-37,2,4,1,99*,nt
COc1ccc(N/C(N)=N/c2nc(C)cc(C)n2)c(OC)c1,3,2,30*,nt,-12,6
O=C(CSc1ccc2ccccc2c1)NCCCN1CCCC1=O,12,-7,0,0,100*,3
Cn1c(-c2ccc(F)cc2)cnc1NCc1ccc(F)cc1,-5,-1,13,0,91*,nt
CC(=O)N(C)C[C@H]1Oc2cc(-c3ccc(C#N)cc3)ccc2S(=O)(=O)N([C@H](C)CO)C[C@H]1C,nt,-3,nt,2,nt,1
CN(C)c1cc(C(F)(F)F)nc(-c2ccccn2)n1,6,-11,2,1,-7,nt
O=C(O)c1cc([N+](=O)[O-])ccc1Nc1ccccc1,-6,0,1,-15,9,-4
CCCC(=O)Nc1ccc2c(c1)C(=O)N(C)[C@H]1CC[C@@H](CC(=O)NC3CCCC3)O[C@H]1CO2,nt,13,nt,0,nt,6
Cc1nnc(SCC(=O)c2ccc([N+](=O)[O-])cc2)s1,2,3,20,nt,-15,2
O=C(NCc1cccc(Cl)c1)c1ccncc1,7,12,-1,2,-8,2
COCCCNC(=S)N1CCN(c2ccccc2)CC1,-2,-1,-6,nt,97*,-3
CCOc1ccc(-c2nc(CS(=O)(=O)CC(=O)NCc3ccc(F)cc3)c(C)o2)cc1,nt,-6,-5,5,25,-2
Nc1nc(NC(=O)c2ccccc2)nn1-c1ccccc1,-6,3,0,0,-8,-3
Cc1ccsc1C(=O)NNC(=O)CCN1CCN(c2ccccc2)CC1,-6,17,6,nt,94*,-3
